The campaign covered roughly 190,000 compounds. About 45 (0.02%) were called active. Rule as the data show it: active = inhibition above about 40%. These entries were drawn from the full list.
What follows are molecules tested against Bcl-2-like protein 2 (Homo sapiens) (UniProt Q92843) (assay: inhibitors of Bim binding to Bcl-W, primary screen, biochemical, multiplexed, bead-based flow cytometry (AID 952;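 also: 0% = bound tracer without compound and 100% = peptide blocker; higher means less fluorescent Bim peptide bound to Bcl-W beads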)). Details: Bim peptide-Bcl-W binding, at 10 µM, hits give high values.
Bcl-2-like protein 2 (Homo sapiens), sequence (Q92843 whole entry, looked up): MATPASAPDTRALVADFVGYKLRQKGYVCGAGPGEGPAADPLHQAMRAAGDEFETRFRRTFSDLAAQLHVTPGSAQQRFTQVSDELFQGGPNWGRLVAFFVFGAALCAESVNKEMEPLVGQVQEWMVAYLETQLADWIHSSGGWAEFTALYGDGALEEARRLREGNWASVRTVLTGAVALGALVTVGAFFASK

inhibition, inactive:
CC1(C)CC(=O)C=C(N2CCOCC2)C1 -2%, Cc1cc(OCCCC(=O)NCCN2C(=O)S/C(=C\c3cccnc3)C2=O)ccc1Cl -3%, O=C(N/N=C/c1ccc(OCc2ccccc2)cc1)c1ccc(O)cc1 0%, CC(C)C(O)C1CCN(Cc2nc(Cc3ccccc3Cl)no2)CC1 (stereo not given) 1%, CSc1ccc(/C=C/C(=O)NC23CC4CC(CC(C4)C2)C3)cc1 -2%, CN1CCN(/N=C/c2ccc(-c3ccc([N+](=O)[O-])cc3)o2)CC1 3%, Cc1ccnc(NC(=O)CCCOc2ccccc2)c1 -1%, Cc1ccc(CCCOC(=O)C[N+]2(C)CCCC2)cc1 3%, COc1ccc(-c2csc3ncnc(Oc4ccc5c(C)cc(=O)oc5c4)c23)cc1 -9%, CCn1c(SCc2ccccc2)nc2c(c1=O)SCC2 -2%, CCOC(=O)C1=C(CN2CCCCCC2)NC(=O)NC1c1cccc([N+](=O)[O-])c1 (stereo not given) -2%, FC(F)Oc1ccccc1NC(=S)Nc1cccc(Cl)c1Cl -3%, CCC(C)NC(=O)c1ccc(N2CCC3(CC2)OCCO3)c([N+](=O)[O-])c1 (stereo not given) -1%, C=C(C)C1CC=C(C)/C(=N\NC(=O)CNc2ccccc2OC)C1 (stereo not given) 0%, NCCCC[C@@H]1NC(=O)[C@H](CCC(=O)O)NC(=O)c2cc([N+](=O)[O-])cc(I)c2NCC[C@@H](C(N)=O)NC1=O 2%, Cc1nnc(SCC(=O)N2CCOCC2)[nH]c1=O -4%, OCCC1CN(Cc2ccc(Oc3ncccn3)cc2)CCN1CCc1ccccc1 (stereo not given) -3%, Cc1[nH]c2ccccc2c1/C=N\NC(=O)Cn1nnc(-c2ccccc2)n1 -6%, CCOC(=O)C1=NOC(Cn2cc(C(C)=O)c(=O)[nH]c2=O)C1 (stereo not given) -3%, CN(C)c1ccc(Nc2c3c4c(cccc4n(C)c2=O)C(=O)c2ccccc2-3)cc1 14%, C1CC1Cc1noc(CN2CCN(CC3CC3)CC2)n1 -3%, COC(=O)c1nn(-c2cccc(Cl)c2)ccc1=O 1%, O=C(CC1C(=O)NCCN1CC(c1ccccc1)c1ccccc1)NCCc1cn[nH]c1 (stereo not given) -4%, O=C(CCN1C(=O)c2ccccc2C1=O)NCCCn1ccnc1 0%, Cc1cc(C)c2c(n1)sc1c(=O)n(-c3ccccc3)c(=O)[nH]c12 -3%, Cc1ccccc1NS(=O)(=O)CCCCC(Cl)(Cl)Cl 0%, COc1ccc(NS(=O)(=O)c2ccc(NC(=O)c3ccc(N(C)S(C)(=O)=O)cc3)cc2)cc1 -8%, CCc1ccc(-n2c(SCc3cc(=O)n4cc(Br)ccc4n3)nc3[nH]ncc3c2=O)cc1 -4%, COCCNC(=O)C(c1ccc(O)cc1)N(C(=O)CCC(=O)Nc1nccs1)c1ccc(C)cc1 (stereo not given) -3%, O=C(CN1CCN(S(=O)(=O)c2ccc(Br)cc2)CC1)Nc1ccccc1C(=O)c1ccccc1 -9%, O=C(NCC1COc2ccccc2O1)C1(c2ccccc2)CCCC1 (stereo not given) -1%, OCCCC1CCCCN1Cc1nc(Cc2ccccc2Cl)no1 (stereo not given) 4%, CCOC(=O)/C(=N\Nc1cc(Cl)ccc1Cl)N1CCN(C)CC1 -5%, COC(=O)c1c(NC(=O)CN(c2ccc(C)c(C)c2)S(C)(=O)=O)sc2c1CCCC2 -6%, Cc1ccc(S(=O)(=O)N2CCCC2C(=O)OCc2nc3sc(C)c(C)c3c(=O)[nH]2)cc1 (stereo not given) -3%, CN(C)c1nc(N)nc(Cn2nnc(-c3ccc(C(F)(F)F)cc3)n2)n1 -5%, CC(=O)N/N=C/c1cc2c(cc1[N+](=O)[O-])OCO2 -2%, O=C(CN1CCN(C(=S)NC2CCCC2)CC1)Nc1ccc(Oc2ccccc2)cc1 -12%, Cc1ccc2nsnc2c1NC(=O)c1ccccc1[N+](=O)[O-] 0%, CC(C)N1CCC(N2CCN(Cc3cccnc3)CC2CCO)CC1 (stereo not given) -4%, CCN(CCCNC(=O)CCn1c(=O)[nH]c2ccsc2c1=O)c1ccccc1 1%, O=C(COC(=O)c1ccccc1C(=O)N1CCN(c2ccccc2)CC1)NCc1ccccc1 -3%, O=C(CCCO)N/N=C/c1cc(Br)ccc1O -3%, CC(C)(C)CN1CCNC(=O)C1CC(=O)NC1Cc2ccccc2C1 (stereo not given) 1%, COc1ccc(C(=O)N2CCC(C(=O)Nc3ccc(C)cc3)CC2)cc1 -1%, N#Cc1ccc(-c2nc3cc(C#N)c(C#N)cc3nc2-c2ccccc2)cc1C#N 0%, COc1ccc(NC(=S)SC)cc1OC -2%, O=C(N/N=C/c1ccc([N+](=O)[O-])o1)c1cccc(S(=O)(=O)N2CCOCC2)c1 0%, C=CCOC(=O)C1=C[C@@H](c2ccccc2)C[C@@H](OCc2ccc(CO)cc2)O1 0%, CCC(C)(C)NC(=O)CN(C(=O)CCC(=O)Nc1cc(C)ccn1)c1ccc2c(c1)OCCO2 1%, Cn1c(=NC(=O)c2ccc3c(c2)OCCO3)sc2cc(S(C)(=O)=O)ccc21 -1%, Cn1nc(-c2ccccc2)c(CO)c1Sc1ccccc1 -2%, Cc1cc(C)c(S(=O)(=O)N2CCOCC2)cc1C 0%, Cc1cccc(C(=O)N2CCc3c([nH]c4ccccc34)C2CC(C)C)n1 (stereo not given) 3%, CN(C)S(=O)(=O)c1ccc2oc(SCC(=O)Nc3ccccc3F)nc2c1 0%, O=C(NNC(=O)c1ccccc1[N+](=O)[O-])Nc1ccccc1C(F)(F)F 0%, Cc1cc(C(=O)NNC(=S)Nc2ccccc2C)cs1 0%, COC(=O)c1ccccc1NC(=O)C1CC(=O)N(c2ccc(OC)cc2)C1 (stereo not given) 0%, Cc1noc(C)c1S(=O)(=O)N(C)Cc1ccccc1 -1%, CNCC(O)CN1CCN(c2ccccc2OC)CC1 (stereo not given) -1%, Cc1ccc(CCCOC(=O)C[N+]2(C)CCCCC2)cc1 0%, CCOC(=O)NN1C(=O)c2ccccc2NC1c1cccc(O)c1 (stereo not given) 0%, CCOC(=O)c1c(/N=C/C2C(=O)CC(C)(C)CC2=O)sc(C)c1C 2%, COc1ccc(Cl)cc1C(=O)NNC(=S)NC1CCCC1 1%, Cc1cc(N2CCOCC2)nc(-c2ccc(Br)cc2)n1 -3%, OCC(O)CN(c1ccccc1)c1ccccc1 (stereo not given) -1%, O=C(CNC1CCCCC1)NCC1(c2ccccc2)CCCC1 0%, COCCn1c(Cc2cccn2C)nnc1SCC(=O)Nc1nccs1 2%, COc1cc(CNC2CCCC2)c(Br)cc1OCc1ccccc1 -3%, O=C(NCCN1CCOCC1)c1cc(Sc2cccc(Cl)c2)nc2ccccc12 -3%, CCN1CCN(CC(=O)c2cc(OC)c(OC)c(OC)c2)CC1 -1%, O=C(Cc1ccc(F)cc1)N1CCN=C1SCc1cccc([N+](=O)[O-])c1 -1%, CCN(CC)CCNS(=O)(=O)c1ccc(/C=C/C(=O)O)cc1 -2%, C=CCc1ccc(OCC(O)CN2CCN(Cc3ccccc3)CC2)c(OC)c1 (stereo not given) -2%, Cn1c(N)c(C(=O)COC(=O)c2cnc(Cl)c(Cl)c2)c(=O)n(C)c1=O 0%, Cc1ccc(NC(=O)CSc2nnc(CNC(=O)c3ccccc3F)o2)cc1 2%, O=[N+]([O-])c1ccc(N2CCNCC2)cc1NCc1cccnc1 0%, CCOC(=O)c1cc(-c2ccc(F)cc2)n(CC(=O)NCc2ccccn2)c1C 0%, CCOC(=O)N1CCN(CCC(=O)Nc2cc(OC)ccc2OC)CC1 1%, C=CCNC(=O)COC(=O)c1ccccc1C(=O)N(C)C1CCCCC1 0%, COc1ccccc1N1CCN(C(=O)C(=O)N/N=C/c2ccccc2F)CC1 -3%, COc1ccc(C(=O)CSc2nc(C)cc(C)n2)cc1[N+](=O)[O-] -1%, CC(C)Oc1ccc(Cc2n[nH]c(=S)n2Cc2ccccc2)cc1Cl -7%, CC1CCCN(CC(O)COCc2ccccc2)C1 (stereo not given) 1%, CCCC(NC(=O)c1ccco1)c1nc2ccccc2[nH]1 (stereo not given) -5%, C=CCn1c(SCc2cccc(F)c2)nc2cc(C(=O)N3CCC(C(N)=O)CC3)ccc2c1=O -2%, CN(CCOc1ccccc1)Cc1nc2cc(Cl)ccc2c(=O)[nH]1 0%, CC1CC(C)CN(S(=O)(=O)c2ccc(C(=O)NN3CCOCC3)cc2)C1 (stereo not given) 1%, COc1ccc2c(c1)C(SCC(=O)NCc1ccccc1)CC(C)(C)O2 (stereo not given) -4%, COC(=O)CCNC(=O)c1ccc2[nH]c(C)c(C)c2c1 1%, Cc1ccc(NC(=O)CSc2nnc(COc3ccccc3C)o2)cc1 -1%, COC(=O)CC(=O)N1CCN(c2ccc(Cl)c(Cl)c2)CC1 4%, CSCc1ccc(C(=O)Nc2cc(C)cc(C)c2)cc1 -5%, CCN1CCN(CC(=O)Nc2sc3c(c2C#N)CCC3)CC1 3%, CCOc1cnc(C(=O)NNC(=O)c2ccccc2Br)o1 0%, COc1ccc(-c2csc(NC(=O)COC(=O)c3ccc(Br)o3)n2)cc1 -1%, O=C(CCSc1ccccc1)N1CCN(c2ccccc2F)CC1 -2%, O=C(CCCc1ccccc1)NCc1ccccc1 -1%, COc1cc(/C=C/C2=CC(C)(C)NC(=S)N2)cc(OC)c1OC 0%, CCCCN(CC)C(=O)c1ccccc1Oc1ccccc1 -2%

— PubChem BioAssay AID952 (NMMLSC, 2007)
